Data reported in PubChem BioAssay AID1159580 (chemical genetic matrix, 2015).
The campaign covered roughly 5,500 compounds. About 2,000 (36%) were called active. Not shown: some 18% with an inconclusive outcome. No stated cut-off is given here; in the data, active means normalized growth mostly below about 0.91 (no sharp cut-off); inconclusive means no clear call, values can overlap the other calls; inactive means mostly above about 0.92. Some of the results follow.

Assay: chemical genetic growth profiling, strain panel (AID 1159580);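 further: tested at 20 µM; growth read once vehicle control cultures reached saturation at 30 °C; 1 = growth at the plate median or of vehicle wells; lower values mean less growth of the strain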
Conditions: growth OD

Measured: normalized growth

CC(=O)Oc1ccc(C(c2ccc(OC(C)=O)cc2)c2ccccn2)cc1
inactive: S. cerevisiae deletion strains, locus YJR075W, strain HOC1, hits give low values 0.978 | S. cerevisiae deletion strains, locus YKL009W, strain mrt4, hits give low values 0.985 | S. cerevisiae deletion strains, locus YKL068W, hits give low values 1 | S. cerevisiae deletion strains, locus YKL085W, strain MDH1 (second series), hits give low values 0.986 | S. cerevisiae deletion strains, locus YKL085W, strain MDH1, hits give low values 0.986 | S. cerevisiae deletion strains, locus YKL160W, strain elf1, hits give low values 1.03 | S. cerevisiae deletion strains, locus YKL190W, strain CNB1, hits give low values 0.989 | S. cerevisiae deletion strains, locus YKR001C, strain vps1, hits give low values 0.984 | S. cerevisiae deletion strains, locus YKR026C, strain gcn3, hits give low values 1.01 | S. cerevisiae deletion strains, locus YKR091W, strain srl3, hits give low values 1.02 | S. cerevisiae deletion strains, locus YLL001W, strain dnm1, hits give low values 1.01 | S. cerevisiae deletion strains, locus YLL026W, hits give low values 1.02 | S. cerevisiae deletion strains, locus YLL041C, strain sdh2, hits give low values 1.03 | S. cerevisiae deletion strains, locus YLR027C, strain aat2, hits give low values 1.02 | S. cerevisiae deletion strains, locus YLR039C, strain RIC1, hits give low values 0.986 | S. cerevisiae deletion strains, locus YLR058C, strain SHM2, hits give low values 0.984 | S. cerevisiae deletion strains, locus YLR102C, strain apc9, hits give low values 0.995 | S. cerevisiae deletion strains, locus YLR113W, strain HOG1, hits give low values 0.953 | S. cerevisiae deletion strains, locus YLR221C, strain rsa3, hits give low values 1.02 | S. cerevisiae deletion strains, locus YLR258W, strain gsy2, hits give low values 1.03 | S. cerevisiae deletion strains, locus YLR262C, strain YPT6 (second series), hits give low values 1.01 | S. cerevisiae deletion strains, locus YLR262C, strain YPT6, hits give low values 0.969 | S. cerevisiae deletion strains, locus YLR268W, strain sec22, hits give low values 0.992 | S. cerevisiae deletion strains, locus YLR320W, strain mms22, hits give low values 1 | S. cerevisiae deletion strains, locus YLR330W, strain CHS5, hits give low values 0.988 | S. cerevisiae deletion strains, locus YLR342W, strain FKS1 (second series), hits give low values 1.02 | S. cerevisiae deletion strains, locus YLR342W, strain FKS1, hits give low values 1.01 | S. cerevisiae deletion strains, locus YLR357W, strain rsc2, hits give low values 1.08 | S. cerevisiae deletion strains, locus YLR370C, strain arc18, hits give low values 1.03 | S. cerevisiae deletion strains, locus YLR371W, strain rom2, hits give low values 0.983 | S. cerevisiae deletion strains, locus YLR384C, strain iki3, hits give low values 1.02 | S. cerevisiae deletion strains, locus YLR418C, strain cdc73, hits give low values 0.999 | S. cerevisiae deletion strains, locus YML016C, strain PPZ1, hits give low values 0.981 | S. cerevisiae deletion strains, locus YML032C, strain rad52, hits give low values 0.998 | S. cerevisiae deletion strains, locus YML120C, strain ndi1, hits give low values 1 | S. cerevisiae deletion strains, locus YML124C, strain tub3, hits give low values 0.992 | S. cerevisiae deletion strains, locus YMR058W, strain fet3, hits give low values 1.01 | S. cerevisiae deletion strains, locus YMR078C, strain ctf18, hits give low values 0.985 | S. cerevisiae deletion strains, locus YMR125W, strain sto1, hits give low values 1.02 | S. cerevisiae deletion strains, locus YMR129W, hits give low values 1.02 | S. cerevisiae deletion strains, locus YMR205C, strain PFK2, hits give low values 0.985 | S. cerevisiae deletion strains, locus YMR223W, strain ubp8, hits give low values 0.987 | S. cerevisiae deletion strains, locus YMR231W, strain pep5, hits give low values 1.02 | S. cerevisiae deletion strains, locus YMR263W, strain SAP30, hits give low values 0.963 | S. cerevisiae deletion strains, locus YMR307W, strain GAS1, hits give low values 0.934 | S. cerevisiae deletion strains, locus YNL067W, strain RPL9B, hits give low values 0.965 | S. cerevisiae deletion strains, locus YNL071W, strain lat1, hits give low values 1.01 | S. cerevisiae deletion strains, locus YNL183C, strain NPR1, hits give low values 0.928 | S. cerevisiae deletion strains, locus YNL209W, strain ssb2, hits give low values 1 | S. cerevisiae deletion strains, locus YNL233W, strain BNI4, hits give low values 0.971 | S. cerevisiae deletion strains, locus YNL248C, strain rpa49, hits give low values 1.03 | S. cerevisiae deletion strains, locus YNL250W, strain rad50, hits give low values 0.98 | S. cerevisiae deletion strains, locus YNL271C, strain bni1, hits give low values 0.985 | S. cerevisiae deletion strains, locus YNL298W, strain CLA4, hits give low values 0.989 | S. cerevisiae deletion strains, locus YNL307C, strain MCK1, hits give low values 0.989 | S. cerevisiae deletion strains, locus YNL322C, strain KRE1 (second series), hits give low values 1.01 | S. cerevisiae deletion strains, locus YNL322C, strain KRE1, hits give low values 1 | S. cerevisiae deletion strains, locus YNR049C, strain mso1, hits give low values 1.01 | S. cerevisiae deletion strains, locus YNR052C, strain pop2, hits give low values 0.997 | S. cerevisiae deletion strains, locus YOL012C, strain htz1 1.18 | S. cerevisiae deletion strains, locus YOL147C, strain pex11, hits give low values 0.979 | S. cerevisiae deletion strains, locus YOR001W, strain rrp6, hits give low values 0.973 | S. cerevisiae deletion strains, locus YOR061W, strain CKA2, hits give low values 0.995 | S. cerevisiae deletion strains, locus YOR069W, strain VPS5, hits give low values 0.989 | S. cerevisiae deletion strains, locus YOR070C, strain gyp1, hits give low values 1 | S. cerevisiae deletion strains, locus YOR080W, strain dia2, hits give low values 1.02 | S. cerevisiae deletion strains, locus YOR083W, strain WHI5, hits give low values 1.02 | S. cerevisiae deletion strains, locus YOR106W, strain vam3, hits give low values 1.05 | S. cerevisiae deletion strains, locus YOR136W, strain idh2, hits give low values 0.975 | S. cerevisiae deletion strains, locus YOR144C, strain elg1, hits give low values 0.984 | S. cerevisiae deletion strains, locus YOR184W, strain ser1, hits give low values 1.01 | S. cerevisiae deletion strains, locus YOR231W, strain MKK1, hits give low values 0.974 | S. cerevisiae deletion strains, locus YOR265W, strain rbl2, hits give low values 1 | S. cerevisiae deletion strains, locus YOR270C, strain vph1, hits give low values 1.02 | S. cerevisiae deletion strains, locus YOR290C, strain snf2, hits give low values 1.04 | S. cerevisiae deletion strains, locus YOR316C, strain cot1, hits give low values 0.984 | S. cerevisiae deletion strains, locus YPL051W, strain arl3, hits give low values 1.01 | S. cerevisiae deletion strains, locus YPL078C, strain atp4, hits give low values 1.01 | S. cerevisiae deletion strains, locus YPL106C, strain sse1, hits give low values 1.03 | S. cerevisiae deletion strains, locus YPL240C, strain hsp82, hits give low values 1.02 | S. cerevisiae deletion strains, locus YPL241C, strain CIN2, hits give low values 0.996 | S. cerevisiae deletion strains, locus YPL256C, strain CLN2, hits give low values 1 | S. cerevisiae deletion strains, locus YPR119W, strain clb2, hits give low values 0.996 | S. cerevisiae deletion strains, locus YPR141C, strain kar3, hits give low values 0.974 | S. cerevisiae deletion strains, locus YPR163C, strain tif3, hits give low values 0.996 | S. cerevisiae deletion strains, locus YPR167C, strain met16, hits give low values 0.989 | S. cerevisiae deletion strains, strain wtn01, hits give low values 1.01 | S. cerevisiae strains, strain wild type, hits give low values 1
